Experimental data published in PubChem BioAssay (NCATS).
Inconclusive results are not listed. Unmarked numbers belong to inactive results. Calls of active or inactive are those of the source. The call rests on the fitted dose curve; in most records, active means well fitted inhibition curve with a large enough effect; inconclusive means small, poorly fitted or top-dose-only effect; inactive means no such curve, though single readings can be large or run the other way.

Test: qHTS Screen of the MIPE 4.0 Collection Against Ewings Sarcoma (TC32) (AID 1259256); further: nearly all actives have a fitted effect of over 45% in size;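 on viability (percent of control): 100% = DMSO-treated cells and 0% = medium-only wells without cells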
Conditions: TC32 Ewing sarcoma viability, CellTiter-Glo, 48 h; series mostly up to 45.8 µM; viability (percent of control): at the top concentration
Description: There is a large unmet medical need for treatments for Ewing sarcoma, a pediatric sarcoma. We sought to identify compounds that inhibited Ewing sarcoma cells in vitro with the goal to then test promising drugs in two drug combinations in vitro to look for synergistic drug combinations. Promising combinations would then proceed to additional validation, including in vivo testing.
Using the NCATS developed oncology compound library called the Mechanism of Interrogation Plate (MIPE), four Ewing sarcoma cell lines were evaluated (TC32, TC71, RDES, EW8). Compounds, in a 12-point titration series, were incubated with cells for 48 hours and the read out was cell viability (CellTiter-Glo from Promega). These initial experiments were used to select appropriate concentrations of each single agent for subsequent two-drug matrix combinations such that the concentrations in the matrices would span both activity and non-activity.
Cells, in the log phase of growth, were seeded in 5 uL of RPMI plus 5% FBS, […] L-glutamine, 100 U/ml penicillin and 100 ug/ml streptomycin into 1536-well solid-bottom white tissue culture treated Greiner Bio One Plates (789173-F) using a MultiDrop Combi (Thermofisher Scientific) dispenser and a small sterile cassette. One column was media alone to be used as a :"no cells" control. The plates were then covered with sterilized stainless steel gasketed lids from Kalypsys. After allowing cells to attach for 4 hours, 23 nL of test compound or control (negative control DMSO and positive control 9.2 uM Bortezomib-final) were added from a 1536-well polypropylene compound source plate to each well using a 1536 head pin tool from Kalypsys. Cells were then incubated for 48 hours at 37C, 95% relative humidity and 5% CO2. After 48 hours, plates were removed from the incubator and 3 uL of CellTiter-Glo (Promega) was added using an Aurora Flying Reagent Dispenser Bioraptor. Plates were incubated at room temperature for 10 minutes prior to reading the luminescence on the Viewlux (PerkinElmer). The relative luciferase units are used to calculate the percent activity using the activity of DMSO in the cells and no cells columns for normalization of no inhibition and full inhibition respectively.
Potency means the concentration at half of the fitted maximal effect.

Structure (SMILES)	viability (percent of control) [%]	Potency
CC(=O)OCC(=O)[C@@]12OC(C)(C)O[C@H]1C[C@H]1[C@@H]3C[C@H](F)C4=CC(=O)C=C[C@]4(C)[C@@]3(F)[C@@H](O)C[C@@]12C	142	
COc1ccc(-c2oc3c(CC=C(C)C)c(O)cc(O)c3c(=O)c2O)cc1		23.5 µM (active)
COc1cc2nccc(Oc3ccc(NC(=O)Nc4ccc(F)cc4F)c(F)c3)c2cc1OC		6.62 µM (active)
CN1CCN(c2ncc(-c3cc(Cl)cc(Cl)c3Cl)c(N)n2)CC1	117	
CN1CCC(COc2cnc(-c3cccc(Cn4nc(-c5cccc(C#N)c5)ccc4=O)c3)nc2)CC1		20.9 µM (active)
Oc1ccc(C=Cc2cc(O)cc(O)c2)cc1		18.7 µM (active)
CN(C)CCCNC(=O)c1ccc(-c2cc(O)c3ncccc3c2)cc1		14.8 µM (active)
Cc1cn([C@@H]2C[C@@H](O)[C@H](CO)O2)c(=O)[nH]c1=O	106	
O=C(Nc1cccc2c(=O)cc(-c3nn[nH]n3)oc12)c1ccc(OCCCCc2ccccc2)cc1		18.7 µM (active)
CNC(=O)c1ccc2c(C(=Nc3cccc(CN(C)C)c3)c3ccccc3)c(O)[nH]c2c1	93.7	
COc1cc(C=CC(=O)O)ccc1O	109	
Nc1[nH]nc2nnc(-c3c(-c4ccccc4)nn4ccccc34)cc12		11.8 µM (active)
C[C@@H]1O[C@@H](O[C@H]2CC[C@@]3(C)[C@H](CC[C@@H]4[C@H]3C[C@@H](O)[C@]3(C)[C@@H](C5=CC(=O)OC5)CC[C@]43O)C2)C[C@H](O)[C@@H]1O[C@H]1C[C@H](O)[C@H](O[C@H]2C[C@H](O)[C@@H](O)[C@@H](C)O2)[C@H](C)O1 (stereo in doubt)		0.241 µM (active)
COc1cc(Nc2nc3ccccc3nc2NS(=O)(=O)c2ccc(NC(=O)c3ccc(C)c(OC)c3)cc2)cc(OC)c1		18.7 µM (active)
Cc1cnc(Nc2cccc(CN3CCOCC3)c2)nc1Nc1cccc(S(=O)(=O)NC(C)(C)C)c1		1.87 µM (active)
Cc1nc(NC(=O)N2CCC[C@@H]2C(N)=O)sc1-c1csc(C(C)(C)C)n1		6.62 µM (active)
O=C1C(c2c(O)[nH]c3ccccc23)=Nc2ccccc21		29.6 µM (active)
CCc1cc(-c2n[nH]c(C)c2-c2ccc3c(c2)OCCO3)c(O)cc1O		4.18 µM (active)
CCCCC(C=O)NC(=O)C(CC(C)C)NC(=O)OCc1ccccc1 (stereo not given)	113	
COc1cc([C@H]2Oc3cc([C@H]4Oc5cc(O)cc(O)c5C(=O)[C@H]4O)ccc3O[C@H]2CO)ccc1O		16.6 µM (active)

Structure (SMILES)	viability (percent of control) [%]	Potency
NS(=O)(=O)c1ccc(Nc2nc(OCC3CCCCC3)c3[nH]cnc3n2)cc1		16.6 µM (active)
Cc1cc(-c2ncc(CC(=O)Nc3ccc(-c4cnccn4)cn3)cc2C)ccn1		23.5 µM (active)
CCNC(=O)CCCC=CC[C@@H]1[C@H](C=CC(O)CCc2ccccc2)[C@@H](O)C[C@@H]1O (stereo not given in full)	110	
CC1=C(CC(=O)O)c2cc(F)ccc2C1=Cc1ccc(S(C)=O)cc1 (stereo not given)		1.48 µM (active)
CC(C)n1c(C=C[C@H](O)C[C@H](O)CC(=O)O)c(-c2ccc(F)cc2)c2ccccc21		2.35 µM (active)
C[C@@H]1C[C@H]2[C@@H]3CCC4=CC(=O)C=C[C@]4(C)[C@@]3(F)[C@@H](O)C[C@]2(C)[C@@]1(O)C(=O)CO	131	
CCOC(=O)c1c(CSc2ccccc2)n(C)c2cc(Br)c(O)c(CN(C)C)c12		13.2 µM (active)
Cc1cc(CS(=O)(=O)c2ccccc2)cc(OCc2ccc(CN3CCC[C@H]3CO)cc2)c1		20.9 µM (active)
C[C@@]1(C(=O)Nc2ccc(F)nc2)CCCN1c1nc(Nc2cc(C3CC3)[nH]n2)c2cccn2n1		0.418 µM (active)
CCOC(=O)[C@H](CCc1ccccc1)N[C@@H](C)C(=O)N1CCCC1C(=O)O (stereo not given in full)		16.6 µM (active)
C[C@@H](O[C@H]1OCCN(Cc2n[nH]c(=O)[nH]2)[C@@H]1c1ccc(F)cc1)c1cc(C(F)(F)F)cc(C(F)(F)F)c1		16.6 µM (active)
Nc1nc(Cl)nc2c1ncn2[C@@H]1O[C@H](CO)[C@@H](O)[C@H]1F	112	
C=CCc1cccc(C=NNC(=O)CN2CCN(Cc3ccccc3)CC2)c1O		7.43 µM (active)
CCC(c1ccc(O)cc1)C(CC)c1ccc(O)cc1 (stereo not given)		1.48 µM (active)
Cn1cnc(-c2cc3nccc(Oc4ccc(NC(=S)NC(=O)Cc5ccccc5)cc4F)c3s2)c1		18.7 µM (active)
O=C(Nc1ccccc1)Nc1ccc(-c2ccc(C(=O)[C@H]3CCC[C@H]3C(=O)O)cc2)cc1		18.7 µM (active)
COc1cc2ncnc(Nc3cc(Br)c(O)c(Br)c3)c2cc1OC		0.418 µM (active)
CCC[C@H](N[C@@H](C)C(=O)N1[C@@H]2CCCC[C@H]2C[C@H]1C(=O)O)C(=O)OCC	115	
N=C1SC(=Cc2ccc(-c3ccc4c(c3)C(=O)NC4=O)o2)C(=O)N1c1ccc(Br)cc1		18.7 µM (active)
CCCCC(C)(C)[C@H](O)C=C[C@H]1[C@H](O)CC(=O)[C@H]1CC=CCCCC(=O)O		23.5 µM (active)
